NadD block: inhibitors of S. aureus NadD, primary screen, biochemical, colorimetric, uHTS. Nicotinate-nucleotide adenylyltransferase NadD (Staphylococcus aureus N315). purified NadD enzyme, colorimetric absorbance read-out. inhibition, % at 20 µM. 0.78% of 360,000 active. AID 602399, 2012; in the data active means inhibition above about 26%
MsrA act: bovine MsrA enzyme activators, primary screen, biochemical, absorbance, HTS | activation, % at 10.6 µM | 0.3% of 360,000 active | purified bovine MsrA, absorbance read-out; in the data active means activation above about 7.5%;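 further: 0% = vehicle and 100% = reference activator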
MsrA inh: bovine MsrA enzyme inhibitors, primary screen, biochemical, absorbance, HTS; purified bovine MsrA, absorbance read-out; 0.75% of 360,000 active; Methionine sulfoxide reductase A (Bos taurus); inhibition, % at 15.5 µM; in the data active means inhibition above about 4.5%;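 further: 0% = vehicle wells with enzyme and 100% = reference inhibitor wells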
rCAG binder-1: binders of r(CAG) RNA repeats, primary screen, biochemical, fluorescence; inhibition, % at 3 µM; r(CAG) RNA repeat, TO-PRO-1 dye displacement fluorescence; 1.3% of 370,000 active; AID 651821, 2012;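 active means inhibition above the plate cutoff, the mean of all test compounds on that plate plus 3 SD, cut at about 35% in these data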;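 further: 0% = DMSO alone and 100% = 100 µM mitoxantrone as full dye displacement; higher means more dye released from RNA so lower well fluorescence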
rCAG binder conf: small molecules binding CAG repeat RNA – biochemical, fluorescence, confirmation; shares compounds with rCAG binder-1; r(CAG) RNA repeat, TO-PRO-1 dye displacement fluorescence; inhibition, % at 3 µM; 70% of 4,300 active; AID 652065, 2013;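 active means inhibition above a per-plate cutoff, the mean inhibition of sample wells plus 3 SD, cut at about 35% in these data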;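 further: loss of TO-PRO-1 fluorescence as compound displaces dye from 1x1 AA loop RNA; 0% = DMSO only wells and 100% = 100 µM mitoxantrone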
DNA CAG counter: displacement of TO-PRO-1 from CAG DNA duplex, counter-screen for rCAG RNA repeat binder project, biochemical, fluorescence, TO-PRO-1 dye, d(CAG) DNA oligo. shares compounds with rCAG binder-1. 94% of 4,300 active. d(CAG) DNA oligo TO-PRO-1 dye displacement. inhibition, % at 3 µM. AID 652068, 2013;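 active means inhibition above its plate's cutoff, the mean test-well inhibition plus 3 SD, cut at about 4.8% in these data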;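 further: 0% = DNA dye mix with DMSO and 100% = 100 µM mitoxantrone; hits displace the dye from DNA and so lower well fluorescence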
dCAG dye DR: inhibitors of DNA CAG/GTC TO-PRO-1 complex, dose response, counter-screen for rCAG RNA repeat binder project, biochemical, fluorescence, TO-PRO-1 dye; shares compounds with rCAG binder-1; DNA CAG/GTC duplex TO-PRO-1 dye displacement fluorescence; IC50, µM; 20% of 250 active; AID 686960, 2013; in the data active means IC50 below about 10 µM
dCAG DNA bind: TO-PRO-1 dye complex inhibitors on d(CAG) DNA, dose response, counter-screen, biochemical, fluorescence, late stage; shares compounds with rCAG binder-1; d(CAG) DNA duplex TO-PRO-1 dye displacement; 80% of 30 active; IC50, µM; AID 720649, 2013
rCAG binder-2: molecules binding r(CAG) RNA repeats, late stage dose response, late-stage follow-up, biochemical, fluorescence, dose response, powder samples; IC50, µM; AID 720651, 2013; 100% of 30 active; shares compounds with rCAG binder-1; r(CAG) RNA TO-PRO-1 dye displacement
* = called active by the depositor; i = inactive; nt = not tested or not shown. Rows were chosen to be rich in hits. Some 2.7% of all compounds tested hit in one or more screens of this group. Unless noted, how the calls were made is not given here.

SMILES | NadD block | MsrA act | MsrA inh | rCAG binder-1 | rCAG binder conf | DNA CAG counter | others
Cc1cn([C@H]2C[C@H](O)[C@@H](CNS(=O)(=O)c3ccc(NS(=O)(=O)N(C)C)cc3)O2)c(=O)[nH]c1=O | -6.4 | -1.7 | 0.9 | 0.6 | nt | nt
Cc1cc(C(=O)N/N=C/c2c(C)nn(-c3ccccc3)c2C)c(C)o1 | 5.2 | -1.4 | 0.5 | -1.2 | nt | nt
O=C1/C(=C/c2ccco2)SC(=S)N1CC1CCCO1 (stereo unspecified) | 7.2 | -3.6 | 1.5 | 46.1* | 16.3 | 8.6*
FC(F)(F)c1ccc2c(c1)C1C=CCC1C(c1ccncc1)N2 (stereo unspecified) | 3.9 | -3.9 | 1.6 | 44.1* | 2.7 | 2.0
CCCSc1nc(C)c(-c2csc(C(C#N)=C3CCCC3)n2)cc1C#N | 21.7 | -0.5 | 0.3 | 43.9* | 37.5* | 25.2*
O=C(NCC(c1cccs1)N1CCOCC1)c1ccccc1NS(=O)(=O)c1ccc(Br)cc1 (stereo unspecified) | 8.4 | -2.3 | -0.8 | 49.0* | 46.5* | 14.7*
COc1cc(-c2nnc(SCc3cc(=O)oc4cc(O)c(O)cc34)o2)cc(OC)c1OC | 20.4 | -1.4 | 0.6 | 58.5* | 64.0* | 29.9*
CC(C)CC(=O)NNC(=S)Nc1ccc(S(N)(=O)=O)cc1 | 3.9 | -0.7 | 2.3 | 0.4 | nt | nt
O=C(NN=Cc1ccc2c(c1)CCN2)c1cccs1 | -0.7 | -2.6 | 3.0 | 4.1 | nt | nt
COc1ccc(CN2C(=O)N(c3ccccc3)C(=O)C2CC(=O)Nc2ccccc2)cc1OC (stereo unspecified) | -3.1 | -3.1 | -0.9 | -2.0 | nt | nt
O=C(NCC(c1cccs1)N1CCOCC1)c1ccccc1NS(=O)(=O)c1cccc([N+](=O)[O-])c1 (stereo unspecified) | 5.5 | 0.4 | 0.5 | 48.1* | 39.6* | 11.0*
COc1ccc(CC(=O)Nc2cccc(C(=O)Nc3ccccc3C(=O)O)c2)cc1OC | -2.4 | 2.0 | 0.8 | 25.6 | nt | nt
Cc1ccc(-c2csc(NC(=O)C3CC=CCC3C(=O)O)c2C(=O)OC(C)C)cc1 (stereo unspecified) | 10.2 | -8.3 | -1.0 | 50.6* | 58.0* | 19.0*
Nc1c(C(=O)Nc2ccccc2F)sc2nc(-c3ccco3)ccc12 | 13.0 | -4.2 | 1.1 | 55.2* | 72.9* | 35.2*
O=C(Nc1ccc(S(=O)(=O)Nc2nccs2)cc1)c1nn(-c2ccc(F)cc2)ccc1=O | 14.3 | -8.8 | 3.9 | 46.4* | 44.6* | 19.8*
COc1ccc(-n2c(O)c(/C=N/NS(=O)(=O)c3ccc(C)c([N+](=O)[O-])c3)c3ccccc3c2=O)cc1OC | 18.9 | -3.4 | 1.8 | 37.4* | 56.6* | 25.5*
COc1ccc2[nH]c3c(C)c4ccncc4c(C)c3c2c1 | 36.5* | 1.8 | -0.2 | 37.4* | 24.7 | 27.2*
O=C(Nc1ccccc1C(=O)O)c1cccc(C(=O)Nc2ccccc2C(=O)O)c1 | -1.9 | -5.5 | 1.0 | 50.4* | 42.5* | 9.1*
CCCn1nc(C(=O)Nc2ccc(S(=O)(=O)Nc3nccs3)cc2)c2ccccc2c1=O | 13.8 | -9.8 | 0.7 | 65.0* | 56.1* | 23.4*
CC1(C)CC(=O)C(C(N)=NC(=O)c2ccccc2)=C(O)C1 | 1.0 | -1.8 | -1.2 | -6.7 | nt | nt
Cc1ccc(C(=O)Nc2ccc(C)c(S(=O)(=O)Nc3ccccc3Cl)c2)s1 | -1.1 | -3.2 | 0.2 | 35.7* | 46.2* | 15.8*
O=C(COC(=O)c1cc([N+](=O)[O-])ccc1N1CCOCC1)NC1CCCCC1 | -1.1 | -4.0 | 2.1 | -0.8 | nt | nt
COc1ccc(Cl)cc1NC(=O)CSc1nc(-c2ccccc2)cc(=O)[nH]1 | 9.2 | -4.1 | 0.8 | 42.9* | 67.5* | 30.1*
CC1CCCC(C)N1C(=O)COC(=O)c1cc(=O)[nH]c2ccccc12 (stereo unspecified) | -1.3 | -2.4 | 0.8 | -0.5 | nt | nt
Cc1cc(C)c(NC(=O)CCn2nnc3ccccc32)c(C)c1 | -1.0 | -3.7 | 2.5 | -3.6 | nt | nt
SMILES | NadD block | MsrA act | MsrA inh | rCAG binder-1 | rCAG binder conf | DNA CAG counter | others
O=C(NN=Cc1c(F)cccc1F)c1ccccc1NS(=O)(=O)c1cccs1 | 0.9 | -2.7 | 0.4 | 37.7* | 20.6 | 4.6*
O=C(O)/C=C/c1cn(Cc2ccccc2)nc1-c1ccccc1 | -5.9 | -3.6 | 2.4 | 0.5 | nt | nt
C=CCOc1ccc(/C=C/C(=O)OCC(=O)N(C)CC(=O)Nc2ccccc2Cl)cc1 | -5.1 | -1.1 | 0.5 | -2.4 | nt | nt
N#Cc1ccc(/C=C2\CC3(OC(=O)C4CCCCC4)CCCN2C3)cc1 (stereo unspecified) | nt | nt | nt | 3.7 | nt | nt
O=C(CSc1nnc(-c2cccnc2)n1-c1ccccc1)c1ccccc1Cl | nt | nt | nt | 10.2 | nt | nt
Cc1cc(C)nc(N2N=C(C(F)(F)F)CC2=O)n1 | -2.6 | -3.5 | 0.0 | 4.3 | nt | nt
O=C(O)c1cc(N/N=C/c2ccc(-c3ccc(F)cc3)o2)ccc1Cl | 3.7 | -3.6 | 3.0 | 55.7* | 38.1* | 11.8*
O=C(CSc1ccc(Cl)cc1)Nc1ccccc1 | 0.8 | -5.8 | -0.3 | 1.7 | nt | nt
CC(C)(C)c1ccc(C(=O)NC(CC(=O)O)c2ccc(OC3CCCC3)cc2)cc1 (stereo unspecified) | -3.1 | -2.0 | 0.1 | 39.4* | 42.8* | 8.0*
COc1ccc(/C=C2\SC(=O)N(CC(=O)NNC(=O)c3ccccc3O)C2=O)cc1 | 22.8 | -3.8 | 1.8 | 22.7 | nt | nt
CCOC(=O)c1ccc(CC2S/C(=C(\C#N)C(C)=O)NC2=O)cc1 (stereo unspecified) | 5.8 | -8.1 | 3.3 | 15.9 | nt | nt
COc1ccccc1/C=C1\SC(=S)N(NS(=O)(=O)c2ccc(C)cc2)C1=O | 4.6 | -5.3 | 2.4 | 77.9* | 68.9* | 33.2*
O=C(NCC(c1cccs1)N1CCOCC1)c1ccccc1NS(=O)(=O)c1ccc(Cl)cc1 (stereo unspecified) | -0.5 | -4.5 | 0.3 | 50.4* | 61.1* | 22.6*
CCc1ccc(NC(=S)N(Cc2ccc(Cl)cc2)Cc2ccc(C(=O)O)cc2)cc1 | 12.7 | 0.6 | -0.1 | 68.5* | 61.5* | 23.3*
COC(=O)C[C@H]1c2cc(F)ccc2S(=O)(=O)N1C(C)C | -2.3 | -1.1 | -0.9 | 2.4 | nt | nt

Assay outcomes from PubChem.
